Screen size: about 360,000 compounds; about 1,300 (0.36%) were called active. Cut-off read from the data, not from the text of the source: active = inhibition above about 19%; inactive = the rest. Shown is part of a subset that was picked to be rich in actives.
The compounds below were run on T-cell receptor (TCR) (assay: inhibitors of human TCR-CD3 interaction, primary screen, biochemical, fluorescence, TAMRA-labeled TCR probe (AID 651800;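 note: recombinant mutant TCR 2C K166C tagged with TAMRA read by polarization; 0% = receptor in buffer alone and 100% = receptor with positive control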)). Conditions: at 9.4 µM, active compounds read high.

| SMILES | inhibition |
| --- | --- |
| COc1ccccc1CCn1cnc(-c2ccccc2)c1C(C)C | 0.67% (inactive) |
| CCCCCCCCN1C(=O)[C@@H](CC(=O)NCCCC)C[C@@]2(C(=O)OC)C1=C[C@H](C(C)(C)C)O[C@@H]2C | 4.32% (inactive) |
| Nc1[nH]c(C(=O)c2ccccc2)c(-c2ccc(Cl)cc2Cl)c1C(=O)c1ccccc1 | 4.17% (inactive) |
| CCc1c(-c2ccccc2OC)ncn1CCc1ccccc1OC | 7.58% (inactive) |
| O=C(NC(=S)Nc1ccccc1C(=O)O)c1ccc(-c2ccc(Br)cc2)o1 | 4.88% (inactive) |
| NC(=O)c1ncn([C@@H]2O[C@H](C(=O)O)[C@@H](O)[C@H]2O)n1 | 6.54% (inactive) |
| C[C@H]1[C@H](c2ccccc2)Oc2cc(Br)ccc2S(=O)(=O)N1Cc1cccc(F)c1 | 2.14% (inactive) |
| COC(=O)c1cc(Oc2ccc(S(=O)(=O)N3CCOCC3)cc2[N+](=O)[O-])cc(C(=O)OC)c1 | 7.58% (inactive) |
| C[C@H](CO)N1C[C@H](C)[C@@H](CN(C)C(=O)Nc2ccccc2F)OCc2cn(nn2)CCCC1=O | 4.97% (inactive) |
| C[C@H](O)[C@@H]1CN2CCc3ccc(-c4ccc5c(c4)OCO5)cc3[C@@H]2C[C@@H]1N(C)C(=O)C1CCCCC1 | 8.65% (inactive) |
| CCCCNc1cccc2c1S(=O)(=O)N[C@@H](C)CO2 | 2.35% (inactive) |
| COc1ccccc1Cc1c(-c2ccc(F)cc2)nc2ccc(C)cn12 | -1.71% (inactive) |
| CC1=CC(C)(C)NC(=S)N1NC(=O)c1ccccc1Cl | -4.79% (inactive) |
| NS(=O)(=O)c1ccc(NC(=O)COC(=O)c2c3c(nc4ccccc24)/C(=C\c2ccc4c(c2)OCO4)CCC3)cc1 | 50.3% (active) |
| Nc1ccc2nc3c(=O)[nH]c(=S)[nH]c3nc2c1 | 109% (active) |
| CC1CCN(c2ccc(S(=O)(=O)Nc3cc(C(=O)O)cc(C(=O)O)c3)cc2[N+](=O)[O-])CC1 | 2.91% (inactive) |
| COC(=O)Cc1nnn2c1[C@H](C)[C@@H](OC)c1cc(Br)ccc1-2 | -3.71% (inactive) |
| CNS(=O)(=O)c1ccc2c(c1)[nH]c(=S)n2C | 45.4% (active) |
| CCN(CC)c1ccc2cc(C(N)=O)/c(=N\NC(=O)c3ccncc3)oc2c1 | 30.5% (active) |
| CCCCCCc1cc2cc(-c3nnc(-c4cccc(OC)c4)o3)c(=O)oc2cc1O | -0.99% (inactive) |
| COc1ccccc1C(=O)NNC(=O)CCN1C(=O)/C(=C\c2ccccc2)SC1=S | 23.9% (active) |

| SMILES | inhibition |
| --- | --- |
| COc1ccc(CC(=O)N/N=C/c2cc([N+](=O)[O-])cc(Br)c2O)cc1 | 37.3% (active) |
| C[C@H]1CN([C@@H](C)CO)C(=O)CCCn2nncc2CO[C@@H]1CN(C)C(=O)Nc1ccc(N2CCN(C)CC2)cc1 | 3.36% (inactive) |
| Cc1[nH]nc2c1C(c1ccc(Br)cc1)NC2=O (centres undefined) | -1.49% (inactive) |
| Cc1ccccc1NCC(=O)N/N=C\c1ccc([N+](=O)[O-])s1 | 21.7% (active) |
| Cc1cc(C)c(NC(=O)CN2C(=O)NC(Cc3ccccc3)C2=O)c(C)c1 (centres undefined) | -1.72% (inactive) |
| CC(=O)N1c2ccccc2N(Cc2ccc([N+](=O)[O-])cc2)C(=O)C1(C)C | -3% (inactive) |
| CC(C)C[C@H](NC(=O)CC1CCCC1)C(=O)N1CCC[C@H]1C(=O)NCc1ccccc1 | -0.62% (inactive) |
| COC(=O)c1c(-c2ccc(OC)cc2)c2c(c3c4ccccc4n(S(=O)(=O)c4ccc(C)cc4)c13)C(=O)N(C)C2 | 0.77% (inactive) |
| Brc1ccc(COCCc2cn(Cc3ccccc3)c3ccccc23)cc1 | -0.9% (inactive) |
| O=C(NCc1ccccc1)[C@H]1CCCN1C(=O)[C@H]1CCCN1C(=O)N1CCOCC1 | 4.79% (inactive) |
| Nc1[nH]c(C(=O)c2ccc(Br)cc2)c(-c2ccc3c(c2)OCO3)c1C(=O)NCCc1c[nH]c2ccccc12 | -5.65% (inactive) |
| COc1ccc(C2=CN(Cc3ccccc3)C(c3ccc(OC)cc3)CC2=O)cc1 (centres undefined) | -0.11% (inactive) |
| COC(=O)[C@]12C[C@H](CC(=O)NCCc3ccccc3OC)C(=O)N(Cc3ccccc3)C1=C[C@H](C(C)C)O[C@@H]2C1CC1 | 0.38% (inactive) |
| Cc1ccc(NC(=O)C(=O)NCc2ccc(/C=N/NC(=O)c3c(C)nc4cc(C)ccn34)o2)cc1 | 5.69% (inactive) |
| COc1ccc(C(=O)NC(=S)NNC(=O)CCc2ccccc2)cc1 | 101% (active) |
| C=CCn1c(=O)c(C(=O)NCc2ccc3c(c2)OCO3)c(O)c2ccccc21 | 4.79% (inactive) |
| COCCCNC(=S)N(Cc1ccccc1)Cc1ccc(F)cc1 | -3.1% (inactive) |
| CC(=NNC(N)=O)c1ccc(Cl)c(-n2cccc2)c1 | -1.93% (inactive) |
| COCCCNC(=O)C[C@H]1C[C@@]2(C(=O)OC)C(=C[C@H](C(C)(C)C)O[C@@H]2C)N(Cc2ccc3c(c2)OCO3)C1=O | 3.16% (inactive) |
| CC(=O)C1=C(C)N(Cc2ccccc2)C(=S)NC1c1cccc(Br)c1 (centres undefined) | -1.04% (inactive) |
| O=C(CCNC(=O)c1ccccc1)NN=Cc1ccc(Br)o1 | 21.9% (active) |

| SMILES | inhibition |
| --- | --- |
| O=S(=O)(c1cccs1)N1CCCc2nc(-c3ccc(Br)cc3)ccc21 | 3.53% (inactive) |
| O=C(NCC(O)c1nc2ccccc2[nH]1)c1ccc(Br)cc1 (centres undefined) | 4.63% (inactive) |
| O=C(NNC(=S)Nc1ccc(Br)cc1Cl)c1ccco1 | 0.36% (inactive) |
| Cc1ccc(O)c(/C=N/NC(=O)COc2ccc3c(C)cc(=O)oc3c2)c1 | 35% (active) |
| CC1CCN(C(=O)c2ncn3c2C(=O)N[C@@H](C)C3)CC1 | 3.49% (inactive) |
| O=C(O)c1ccc(-n2nc(-c3ccccc3)c3ccccc3c2=O)cc1 | -0.55% (inactive) |
| COc1cccc(-c2cc(CNC(=O)[C@@H](Cc3ccccc3)NC(=O)[C@H]3O[C@@H](n4cnc(C(N)=O)n4)[C@H](O)[C@@H]3O)no2)c1 | 0.79% (inactive) |
| O=C(N/N=C/c1ccoc1)c1ccc(Cl)cc1Cl | 2.14% (inactive) |
| CCN(CC)c1ccc(C(=O)N/N=C(\C)c2cccc(OC)c2)cc1 | 6.48% (inactive) |
| Cc1ccc(C(=O)NNC(=O)c2ccncc2)cc1S(=O)(=O)N1CCCCC1 | -4.33% (inactive) |
| COc1ccc(Cc2nnc(SCC(=O)c3cccc([N+](=O)[O-])c3)n2C)cc1 | 3.33% (inactive) |
| COC(=O)C(C(=O)OC)c1ccccc1NS(=O)(=O)c1cccc2ccccc12 | 6.59% (inactive) |
| Cc1ccc(CNC(=O)Cc2cn(C)c3ccccc23)cc1 | 6.02% (inactive) |
| COC(=O)Nc1nc2ccc(C(=O)C3CC3)cc2[nH]1 | 2.68% (inactive) |
| CCOc1cc(/C=N/NC(=O)c2cccc(S(=O)(=O)N3CCOCC3)c2)ccc1OCC(=O)N(C)C | -6.38% (inactive) |
| OC(c1ccccc1)(c1ccccc1)C1CCN(CCCOc2ccc(-c3ccsc3)cc2)CC1 | 2.16% (inactive) |
| CCOC(=O)CNC(=O)N(C)[C@H]1C[C@H]2c3[nH]c4c(-c5ccc6c(c5)OCO6)cccc4c3CCN2C(=O)[C@H]1[C@H](C)O | -3.41% (inactive) |
| CN[C@H]1C[C@H]2c3[nH]c4c(-c5ccccc5)cccc4c3CCN2C(=O)[C@H]1[C@H](C)O | 2.21% (inactive) |
| O=C1CCCCC1C(=O)c1ccccc1 (centres undefined) | -0.19% (inactive) |
| CCOC(=O)c1c(N)c(C#N)nn1-c1ccccc1C(=O)OC | -3.5% (inactive) |
| CC(NC(=S)Nc1ccc(S(N)(=O)=O)cc1)c1ccc2c(c1)OCO2 (centres undefined) | -3.8% (inactive) |

| SMILES | inhibition |
| --- | --- |
| Cc1cc(N2CCN(C(=O)OC(C)(C)C)C[C@H]2C)ccc1N1CCN(Cc2ccccc2)[C@H](C)C1 | -1.77% (inactive) |
| CC(C)(C)C(c1nc2ccccc2[nH]1)n1c(Cc2csc3ccccc23)nc2ccccc21 (centres undefined) | 5.18% (inactive) |
| C[C@@H](CN1C2=NC[C@@H](Cc3ccccc3)N2C[C@H]1Cc1ccc(O)cc1)NC(=O)CCC1CCCCC1 | -8.44% (inactive) |
| NC1=CC(=O)C(=O)c2cccnc21 | 23.6% (active) |
| C#CCN([C@@H](C)C(=O)OCC)S(=O)(=O)c1ccc(Br)cc1F | 1.93% (inactive) |
| CCN1C(=O)N[C@@H]2C[C@H](C(=O)N3CCCC3)[C@H](C)[C@H](c3ccccc3)C[C@@H]21 | 2.71% (inactive) |
| CCCCn1c(=S)[nH]c2cc(S(=O)(=O)N3CCCCC3)ccc21 | 1.03% (inactive) |
| COc1ccccc1C(=O)NNC(=O)c1ccc(NC(=O)c2ccccc2)cc1 | 37.3% (active) |
| COc1ccc(Br)cc1C(=O)NC(=S)Nc1cc(-c2nc3ccccc3[nH]2)ccc1C | 55.2% (active) |
| Nc1ncnc2c1ncn2C1OC(CO)CC1O (centres undefined) | -7.35% (inactive) |
| O=C(N/N=C/c1ccc(Br)o1)c1cncc(Br)c1 | -0.44% (inactive) |
| CCOc1ccc(N/C(N)=N/c2nc(C)c(C)c(=O)[nH]2)cc1 | 4.59% (inactive) |
| COc1ccc(C(=O)NCC[N+](C)(C)C)cc1 | -6.67% (inactive) |
| COc1ccc(CCNC(=O)Nc2ccc3c(c2)c(=O)n(C)n3C)cc1OC | -9.13% (inactive) |
| CCOc1ccc(-n2c(SCC(=O)Nc3cc(C(=O)O)ccc3Cl)nc3ccccc3c2=O)cc1 | -2.21% (inactive) |
| O=C(Nc1c(Cl)c(C2CC2)nn1-c1ccccc1)C(Cl)(Cl)Cl | 4.25% (inactive) |
| O=C(NCc1ccccc1)[C@@H]1CCCN1C(=O)[C@@H](NS(=O)(=O)c1ccc(F)cc1F)C1CCCCC1 | -7.08% (inactive) |
| O=S1(=O)c2c(cccc2N2CCCC2)O[C@H](COCc2ccccc2)CN1C1CC1 | 19.3% (active) |
| OC(CCl)CCl | 2.99% (inactive) |
| CN(NC(=O)c1ccccc1F)c1nc(C(F)(F)F)nc2ccccc12 | 27.9% (active) |
| COc1ccccc1N(CC(=O)N/N=C(\C)c1ccccc1O)S(=O)(=O)c1ccc(C)cc1 | 26.6% (active) |

Source: PubChem BioAssay AID651800 (The Scripps Research Institute Molecular Screening Center, 2012)
